Screens (PubChem)
KB-3-1 cytotox: qHTS assay for MDR1-selective chemotherapeutics: Primary screen using the parental adenocarcinoma cell KB-3-1 | AID 1347075, 2019 | Potency, µM (top dose mostly 46.1 µM), most hits filed as cytotoxic | actives 1.4% (n = 400,000) | KB-3-1 viability, CellTiter-Glo ATP luminescence, 72 h; also: nearly all actives have a fitted effect of over 60% in size
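Viability of parental KB-3-1 cells, measured by CellTiter-Glo luminescence, followed a 72 h incubation at 37 °C with pinned compounds in phenol-red-free DMEM containing 10% FBS.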
DT40 TDP1 no CPT: qHTS for Inhibitors of human tyrosyl-DNA phosphodiesterase 1 (TDP1): qHTS in cells in absence of CPT. DT40 Tdp1-/- hTDP1 cells, no CPT, ATP luminescence, 48 h. Potency, µM (highest dose often 46.2 µM), inactives show at the highest dose activity change, negative = growth inhibition, usual class: inhibitors. actives 15% (n = 420,000). AID 686978, 2013; also: nearly all actives have a fitted effect of over 55% in size
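Luminescent ATP content (CellTiter-Glo) served as the growth readout. Knockout chicken DT40 cells expressing human TDP1 were exposed to compounds without camptothecin for a minimum 48 hr at 37 °C.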
DT40 TDP1 CPT: qHTS for Inhibitors of human tyrosyl-DNA phosphodiesterase 1 (TDP1): qHTS in cells in presence of CPT; Potency, µM (titrated, usually from 46.2 µM), inactives show at the highest dose activity change, negative = growth inhibition, hits mostly inhibitors; actives 12% (n = 420,000); AID 686979, 2013; chicken DT40 Tdp1-/-;hTDP1 cells + 20 nM CPT, ATP luminescence, 48 h; also: nearly all actives have a fitted effect of over 55% in size
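Chicken DT40 Tdp1-/- cells stably complemented with human TDP1 were seeded at 400 cells/well in medium containing 20 nM camptothecin, exposed to pin-transferred compounds, and grown at 37 °C for at least 48 hr. Viability was read as ATP luminescence.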
HT1080-NT tox: qHTS for induction of synthetic lethality in tumor cells producing 2HG: qHTS for the HT-1080-NT fibrosarcoma cell line | Potency, µM (highest dose often 46.1 µM), for inactives: at the top dose activity, negative = less viability, most hits filed as cytotoxic | HT-1080-NT fibrosarcoma viability, CellTiter-Glo ATP luminescence, 48 h | actives 1.6% (n = 360,000);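 also: NT is the 2HG producing partner of a matched IDH1 knockdown line; 0% = DMSO-treated cells and -100% = media-only wells without cells; nearly all actives have a fitted effect of over 55% in size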
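A 48-hour cytotoxicity screen used HT-1080-NT cells plated 2 hours before compound delivery. ATP-based CellTiter-Glo luminescence measured viability, normalized to DMSO and no-cell controls.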
HT1080 IDH1KD tx: qHTS for induction of synthetic lethality in tumor cells producing 2HG: qHTS for the HT-1080-IDH1KD cell line. HT-1080 IDH1 knockdown viability, ATP luminescence, 48 h. Potency, µM (series often up to 46.1 µM), for inactives: at the top dose activity, negative = toxicity, most hits filed as cytotoxic. AID 686971, 2013. actives 2% (n = 360,000);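 also: 0% = DMSO wells and -100% = cell-free medium wells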
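After a 2 h attachment period, IDH1KD HT-1080 cells took pin-transferred compound for 48 h at 37 °C; ATP-based luminescence after 10 min room-temperature reagent incubation reported viability.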
KB-V1 MDR tox: qHTS assay for MDR1-selective chemotherapeutics: Primary screen using the drug-selected MDR subline cells KB-V1; KB-V1 MDR cells viability, CellTiter-Glo, 72 h; Potency, µM (series often up to 46.1 µM), actives largely listed as cytotoxic; actives 3.4% (n = 400,000); also: nearly all actives have a fitted effect of over 60% in size
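Following 72 h at 37 degrees C with compound, KB-V1 cell viability was read by CellTiter-Glo luminescence, medium being phenol-red-free DMEM plus 10% FBS; concentration-response parameters came from normalized, curve-fitted qHTS data.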
* hit, by the source's call; i = inactive; ? = inconclusive; nt = no result given. This is a sample that favours compounds with a hit; in the whole collection about 19% have one here. Calls follow the shape of the dose curve; as a rule, active = well fitted curve in the direction sought with a large enough effect; inconclusive = small, poorly fitted or top-dose-only effect, or another doubt; inactive = no such curve, though single readings can be large; an effect the other way counts as inactive or inconclusive. Unless noted, % is scaled to controls: 0 for no effect and ±100 for the full control effect; potency is read from the fitted curve at half-maximal effect.

SMILES	KB-3-1 cytotox	DT40 TDP1 no CPT	DT40 TDP1 CPT	HT1080-NT tox	HT1080 IDH1KD tx	KB-V1 MDR tox
O=C(NCc1ccccc1)C1Cc2c(-c3ccc(Cl)cc3)ccnc2O1 (stereo unspecified)	5.8µM*	0.82µM*	0.651µM*	?	0.731µM*	1.46µM*
CCCCC(=O)N/C(N)=N/c1nc2ccccc2o1	i	?	?	-0.8%	-9.9%	i
COc1ccccc1C=C1CCc2ccccc2C1=O	i	?	?	?	?	i
Cc1ccc(NC(=O)Cn2c(O)c(N=NC(N)=S)c3ccccc32)cc1	i	?	?	?	?	i
COc1ccc(CCNc2oc(COc3cccc(C)c3)nc2C#N)cc1OC	i	23.1µM*	?	nt	nt	i
FC(F)(F)c1cnc(-c2cnc(-c3cccnc3)nc2)c(Cl)c1	i	-14.2%	-39.7%	22.0%	?	i
Cc1sc2ncnc(NCCN3CCOCC3)c2c1C	i	18.4µM*	13µM*	-17.9%	-22.5%	16.4µM*
O=C(CSc1nc2c(c(=O)[nH]1)CCCC2)Nc1ccccc1C(F)(F)F	i	3.6%	1.0%	nt	nt	i
Cc1cc(-n2c(C)cc(C(=O)COc3ccccc3[N+](=O)[O-])c2C)no1	i	23.1µM*	16.4µM*	2.0%	-0.3%	?
Cc1ccc(C(C(=O)NCc2ccccc2)N(Cc2cccs2)C(=O)c2ccc3c(c2)OCCO3)cc1 (stereo unspecified)	?	3.66µM*	9.2µM*	?	?	i
CSc1ccc(CNC(=O)C2CCC(=O)N(CCc3ccc(Cl)cc3)C2)cc1 (stereo unspecified)	i	?	-61.6%	-24.6%	-18.4%	?
COc1ccc(OC)c(CN2CCN(CCc3ccccc3)C(CCO)C2)c1 (stereo unspecified)	i	?	11.6µM*	6.3%	-0.1%	i
CCCc1c(C)[nH]c2ccccc2c1=O	i	?	?	15.6%	15.8%	i
O=C(CC1NCCN(Cc2ccccc2)C1=O)Nc1ccccc1 (stereo unspecified)	i	-7.3%	-2.8%	-1.6%	-5.0%	i
CC(C(=O)NCc1ccccc1Cl)n1cc([N+](=O)[O-])cn1 (stereo unspecified)	i	1.6%	-1.2%	-0.3%	4.1%	i
CCOc1ccccc1C(=O)NC(C(=O)NCc1ccc(F)cc1)C(C)C (stereo unspecified)	i	?	?	-4.1%	-4.3%	?
Cc1cc2c(s1)c1cnn(CC(=O)N3CCOCC3)c(=O)c1n2C	?	-20.8%	-4.5%	nt	nt	i
O=C(CSc1ccc2nnc(-c3cccnc3)n2n1)c1ccccc1	i	-26.6%	2.5%	5.1%	-4.7%	i
Cc1nnc2sc(-c3ccncc3)nn12	i	0.4%	9.4%	-0.1%	3.4%	i
CC(=O)Nc1ccc(S(=O)(=O)N2CCC3(CC2)OCCO3)cc1	i	-0.1%	-17.7%	11.4%	1.4%	i
CC(=O)Nc1ccc(S(=O)(=O)N(C)CC(=O)OCC(=O)Nc2cccnc2Cl)cc1	i	-2.7%	5.2%	-0.4%	-5.5%	i
CCOC(=O)c1c(C)oc2c1c(CN1CCN(C(=O)OCC)CC1)c(O)c1ccccc12	i	20.6µM*	?	-9.9%	?	i
